The text below walks through data of ChEMBL document CHEMBL1961873, “Compounds: GSK PKIS; Assays: Nanosyn kinase panel” (2012).

One test deals with T1, CDK3/Cyclin E (Homo sapiens) (UniProt P24864+Q00526). The following applies: at 0.1 µM.
T1 sequence (P24864 whole entry, looked up): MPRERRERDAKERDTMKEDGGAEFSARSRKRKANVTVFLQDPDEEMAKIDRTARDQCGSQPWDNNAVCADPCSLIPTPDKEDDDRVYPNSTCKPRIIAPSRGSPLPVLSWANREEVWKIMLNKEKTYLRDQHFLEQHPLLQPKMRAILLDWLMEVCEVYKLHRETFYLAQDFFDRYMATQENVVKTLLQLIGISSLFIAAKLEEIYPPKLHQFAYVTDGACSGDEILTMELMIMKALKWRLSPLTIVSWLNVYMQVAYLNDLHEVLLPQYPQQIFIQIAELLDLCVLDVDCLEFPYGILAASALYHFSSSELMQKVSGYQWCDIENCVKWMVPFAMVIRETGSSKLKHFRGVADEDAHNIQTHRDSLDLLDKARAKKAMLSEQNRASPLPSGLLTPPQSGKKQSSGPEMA
T1 sequence (Q00526 whole entry, looked up): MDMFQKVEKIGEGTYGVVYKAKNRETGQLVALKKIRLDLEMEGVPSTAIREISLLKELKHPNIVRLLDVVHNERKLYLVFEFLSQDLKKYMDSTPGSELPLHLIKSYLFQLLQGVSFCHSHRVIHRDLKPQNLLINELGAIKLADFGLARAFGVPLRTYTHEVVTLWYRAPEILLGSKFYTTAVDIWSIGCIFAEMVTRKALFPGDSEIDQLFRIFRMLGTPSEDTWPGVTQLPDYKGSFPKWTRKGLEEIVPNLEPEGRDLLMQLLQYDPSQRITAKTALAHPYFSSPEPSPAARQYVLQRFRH
With `CCN(CC)Cc1ccc(Nc2nccc(-c3cnn4ncccc34)n2)cc1`, the inhibition – broadly, the change of the read-out against control, counted positive when it falls – came out at 28.6%. For the compound `Fc1ccc(-c2ncn(C3CCNCC3)c2-c2ccnc(Oc3ccc(F)c(F)c3)n2)cc1`, the inhibition was -1.06%.

For the compound `C[C@@H](Oc1cc(-n2cnc3ccc(OCC4CCN(C)CC4)cc32)sc1C(N)=O)c1ccccc1Cl`, the inhibition was -2.62%. For `COc1ccc2cc(-c3c(-c4ccncc4)nc(-c4ccc([S+](C)[O-])cc4C)n3C)ccc2c1` (configuration not stated), the inhibition was -1.08%. In the case of `CN1CCN(CCCNc2nc3ccc(Oc4ccc(NC(=O)Nc5cc(C(F)(F)F)ccc5F)cc4)cc3[nH]2)CC1`, the inhibition came out at 0.7%.

With `Nc1nccc(-c2c(-c3ccc(F)cc3)ncn2C2CCC(O)CC2)n1` (configuration not stated), the inhibition was -1%. For `c1ccc(Oc2ccc(Nc3ncc(-c4ccccc4)o3)cc2)cc1`, the inhibition worked out at 0.29%. `COc1ccc(-c2ccc3c(NC(=O)C4CC4)n[nH]c3n2)cc1`: the inhibition is 2.19%. For `O=C(Nc1n[nH]c2nc(-c3ccco3)ccc12)C1CC1`, the inhibition is 0.19%. For `CCS(=O)(=O)c1ccc(OC)c(Nc2ncc(-c3ccccc3Cl)o2)c1`, the inhibition was -7.09%. Turning to `CN(C)c1ccc2c(c1)/C(=C/Nc1ccc(S(N)(=O)=O)cc1)C(=O)N2`, the inhibition was 5.6%. Turning to `CN(C)CCCNc1nccc(-c2c(-c3ccc(F)cc3)nn3cc(C(F)(F)F)ccc23)n1`, the inhibition was 0.59%. Still for that read-out and setting: next, `CCC(=O)Nc1ccc(C)c(-c2ccc(C(=O)NCC3CC3)cc2)c1`: -1.57%; `NS(=O)(=O)c1ccc(Nc2cc(-c3ccc(O)c(F)c3)n[nH]2)cc1`: 9.52%. For the compound `COc1cc2ncn(-c3cc(OCCc4ccccc4)c(C(N)=O)s3)c2cc1OC`, the inhibition stood at 1.71%.

As to `Cc1ccc(C(=O)NC(C)C)cc1-c1ccc(C(=O)NCC2CC2)cc1`, the inhibition was 1.57%. Regarding `NCc1ccc(-n2c(-c3nonc3N)nc3cnccc32)cc1`, the inhibition turned out to be 6.87%. Turning to `COc1cc(Nc2ncc3c(C)nc(-c4cccc(C(F)(F)F)c4)n3n2)cc(OC)c1OC`, the inhibition came to 2.35%.

The target of the next test is T1, CDK3/Cyclin E (Homo sapiens). The following applies: at 1 µM.
In the case of `CN(c1ccc(NC(=O)Nc2c(Cl)cccc2Cl)cc1)c1ccnc(Nc2cccc(CS(C)(=O)=O)c2)n1`, the inhibition was -0.7%. On the same count and under the same terms, the result for `CCS(=O)(=O)c1ccc(OC)c(Nc2ncc(-c3cccc(-c4ccccc4F)c3)o2)c1` reads 1.22%.

In the case of `CS(=O)(=O)CCNCc1ccc(-c2ccc3ncnc(Nc4ccc(OCc5ccccc5)c(Br)c4)c3c2)o1`, the inhibition is -3.92%.

In the case of `N#Cc1ccc(Oc2nccc(-c3c(-c4ccc(F)cc4)ncn3C3CCNCC3)n2)cc1`, the inhibition is -2.53%. As for `Fc1ccc(-c2ncn(C3CCNCC3)c2-c2ccnc(Oc3ccc4c(c3)OCO4)n2)cc1`, the inhibition was -0.86%. For `COc1cc(N2CCN(C(C)C)CC2)ccc1Nc1nc(Nc2ccc(F)cc2C(=O)NC[C@@H](O)CO)c2cc[nH]c2n1`, the inhibition was -3.1%. Turning to `O=C1NC(=O)C(c2cccc(Cl)c2)=C1Nc1ccc(Cl)c(C(=O)O)c1`, the inhibition was -3.39%.

For `NC(=O)c1cc(-c2ccncc2)cc(-c2ccccc2)c1N`, the inhibition is -0.18%. `CS(=O)(=O)CCNCc1cc(-c2cc3c(Nc4ccc(OCc5cccc(F)c5)c(Cl)c4)ncnc3s2)cs1`: the inhibition is -0.74%.

In the case of `Cc1ccc(C(=O)NC2CCC2)cc1-c1ccc(C(=O)NCC2CC2)cc1`, the inhibition is -2.09%. Same read-out and setting: the result for `NC(=O)c1cc(-c2ccc(F)cc2)cc(-c2ccncc2)c1N` reads -2.25%. For `O=C(Nc1n[nH]c2cc(-c3ccccc3)ccc12)C1CC1`, the inhibition is 4.6%. On the same count and under the same terms, next, `O=C(Nc1n[nH]c2nc(-c3ccc(O)cc3)c(Br)cc12)C1CC1`: 78.2%; `C/C(Nc1ccc(S(N)(=O)=O)cc1)=C1/C(=O)Nc2ccccc21`: 50.1%. On the same count and under the same terms, next, `O=C1Nc2ccccc2/C1=C/Nc1ccc(-n2cncn2)cc1`: 16.1%; `CCc1nccc2c1nc(-c1nonc1N)n2CC`: -0.63%; `CCN(CC)Cc1ccc(Nc2nccc(-c3cnn4ncccc34)n2)cc1`: 78.8%. Same read-out and setting: the result for `Fc1ccc(-c2ncn(C3CCNCC3)c2-c2ccnc(Oc3ccc(F)c(F)c3)n2)cc1` reads -1.08%. On to `C[C@@H](Oc1cc(-n2cnc3ccc(OCC4CCN(C)CC4)cc32)sc1C(N)=O)c1ccccc1Cl`, for which the inhibition is -1.61%. As to `COc1ccc2cc(-c3c(-c4ccncc4)nc(-c4ccc([S+](C)[O-])cc4C)n3C)ccc2c1` (configuration not stated), the inhibition was 0.89%. On the same count and under the same terms, next, `CN1CCN(CCCNc2nc3ccc(Oc4ccc(NC(=O)Nc5cc(C(F)(F)F)ccc5F)cc4)cc3[nH]2)CC1`: 2.2%; `Nc1nccc(-c2c(-c3ccc(F)cc3)ncn2C2CCC(O)CC2)n1` (configuration not stated): -0.81%.

In the case of `c1ccc(Oc2ccc(Nc3ncc(-c4ccccc4)o3)cc2)cc1`, the inhibition was -2.54%. Regarding `COc1ccc(-c2ccc3c(NC(=O)C4CC4)n[nH]c3n2)cc1`, the inhibition was determined as 3.03%. For the compound `O=C(Nc1n[nH]c2nc(-c3ccco3)ccc12)C1CC1`, the inhibition worked out at 4.64%. On to `CCS(=O)(=O)c1ccc(OC)c(Nc2ncc(-c3ccccc3Cl)o2)c1`, for which the inhibition is -0.99%.

`CN(C)c1ccc2c(c1)/C(=C/Nc1ccc(S(N)(=O)=O)cc1)C(=O)N2`: the inhibition stood at 38.9%.

For the compound `CN(C)CCCNc1nccc(-c2c(-c3ccc(F)cc3)nn3cc(C(F)(F)F)ccc23)n1`, the inhibition is 1.62%. Take `CCC(=O)Nc1ccc(C)c(-c2ccc(C(=O)NCC3CC3)cc2)c1`: the inhibition is -2.39%. As for `NS(=O)(=O)c1ccc(Nc2cc(-c3ccc(O)c(F)c3)n[nH]2)cc1`, the inhibition was determined as 60.1%. In the case of `COc1cc2ncn(-c3cc(OCCc4ccccc4)c(C(N)=O)s3)c2cc1OC`, the inhibition came out at 0.51%.

For the compound `Cc1ccc(C(=O)NC(C)C)cc1-c1ccc(C(=O)NCC2CC2)cc1`, the inhibition is -1.55%. In the case of `NCc1ccc(-n2c(-c3nonc3N)nc3cnccc32)cc1`, the inhibition was 6.36%. Regarding `COc1cc(Nc2ncc3c(C)nc(-c4cccc(C(F)(F)F)c4)n3n2)cc(OC)c1OC`, the inhibition was determined as 7.51%.
